The labels stand for the following.
B1: chr14:89338683:89338684:+_ENSG00000165533_ENST00000346301|hu_hu|hu_hu_hu_mus_False|58_68 (ssRNA)
RNA: GGGAGUUCUACAGUCCGACGAUCGUGGUUGUUGUGGACCAGGGCCAGCCUGAAGCAUUGGUGGGCCAAAUUUGUAUCUCCUAUUCCCACAGCUAUGUGCCCCAGGUUGUACCAGACAUCAGCUGCCUCUUCUUCAUUUUCAGCCAACAGAGGAUUGAGCAUCA
B2: chr9:109937893:109937894:+_ENSMUSG00000032479_ENSMUST00000165876|mus_mus|motif|central (ssRNA)
RNA: GGGAGUUCUACAGUCCGACGAUCUUCACGUGGUUUUUCUUCAGUCUGUACAGUUCCUUUGUCUUUAAUUGGAACUGUUGCGGCUUUUGUUUCCAAGGGCAGUGCAAGAUCGGAGGCUGGAGCCAUGCUGUUGUCCACAAUCAGCAACAGAGGAUUGAGCAUCA
B3: 126495366_126496508_792_3pUTR_ENSMUSG00000040502_ENSMUST00000040307|mouse|control|control (ssRNA)
RNA: GGGAGUUCUACAGUCCGACGAUCAUUAGGCAGGGUUGGUGUGUGCAACGCACUGAGCCGUCACAGCGGCAAGGGCUCAGGAGCUCCCCCUGCUCCGGGCCUUGGAAGCAGAUCCUGCACUGGGGGGUUCGGAGCCCACUGUCCCAACAGAGGAUUGAGCAUCA
B4: chr7:149838571:149838572:-_ENSMUSG00000048583_ENSMUST00000000033|mus_mus|motif|central (ssRNA)
RNA: GGGAGUUCUACAGUCCGACGAUCCAUGUAUCACUUGGCAGUGCCAUCUCCUUAUCUGGCCAAACUUAUUCUACACUGGCGGGUCAUUGGUCCUCAUGGCGGGGGUGGUUGGGGAGCACCGGGCUCACCAUGUGGACAGGUGCUCAACAGAGGAUUGAGCAUCA
B5: chr6:74304526:74304527:-_ENSG00000119899_ENST00000355773|hu_mus|motif|central (ssRNA)
RNA: GGGAGUUCUACAGUCCGACGAUCCAAGUUUAUCAGUGUGUGUGUGUGUGUGUGUGUCCAUUUCAGCUUCAUUUCCGGUGCCCUUACCUUAUAUCAUACUGCCUUUCCUGCAGCCUGAUAUGUGAACCCAGUAUACGGCCUGGCCAACAGAGGAUUGAGCAUCA
B6: chr9:15470827:15470828:-_ENSG00000164985_ENST00000397519|hu_hu|motif|central (ssRNA)
RNA: GGGAGUUCUACAGUCCGACGAUCGAAUGUCAAGAGAAGGGCCCCAUUCUCAGGGAUAUAACUGCUAUUCCAGUUUAAUAACGGGCUUCAAAACAAAAUGAAUUUUUAUAUUUUCUAGAUGAAUAAUGUACAACCACCAUCUUCCAACAGAGGAUUGAGCAUCA
B7: chr5:137088537:137088538:-_ENSG00000177733_ENST00000314940|hu_mus|FALSE|FALSE (ssRNA)
RNA: GGGAGUUCUACAGUCCGACGAUCUCCCGCCCGCCCACCCGCCCCCCCAAAAAACACAAAUUAAAACAAGACAUUUUUUUGCUAGUAUAAAAACGACCAAGGUCCAAGUAAUAAUAAAAAAAUAGAGUCCAUCAAUGACUGUAACAACAGAGGAUUGAGCAUCA
B8: chr4:57314706:57314707:+_ENSG00000128050_ENST00000264221|hu_mus|hu_hu_hu_mus_True|48_88 (ssRNA)
RNA: GGGAGUUCUACAGUCCGACGAUCCAGAAUUUCAAAAAUAGCUUGUGUAGCAUGACUCAUGAUGUCCACUUCAGUCUGCCCUAUAACAAGUCCAGCAAAACAGAAUUUUGCAGCAAUGAGUUGCUCCUCAGACCACUGUGGAUCCAACAGAGGAUUGAGCAUCA
B9: chr5:137088537:137088538:-_ENSG00000177733_ENST00000314940|hu_hu|motif|central (ssRNA)
RNA: GGGAGUUCUACAGUCCGACGAUCCAGCAAGUUCACUCCCUCCCUCCCCCCAAAAAACACAAAUUAAAACAAGACAUUUUGCGGGUAUAAAAACGACCAAGGUCCAAGUAAUAAUAAAAAAAUAGAGUCCAUCAAUGACUGUAACAACAGAGGAUUGAGCAUCA
B10: chr5:137088537:137088538:-_ENSG00000177733_ENST00000314940|hu_mus|motif|central (ssRNA)
RNA: B7 RNA with U82G, A83G
B11: chr4:57314706:57314707:+_ENSG00000128050_ENST00000264221|hu_mus|hu_hu_hu_mus_True|88_98 (ssRNA)
RNA: B8 RNA with U42C, U90G
B12: chr5:137088537:137088538:-_ENSG00000177733_ENST00000314940|hu_hu|FALSE|FALSE (ssRNA)
RNA: B9 RNA with G82U, G83A
B13: chr4:88367131:88367132:-_ENSMUSG00000070923_ENSMUST00000094993|mus_mus|FALSE|FALSE (ssRNA)
RNA: GGGAGUUCUACAGUCCGACGAUCUUGGUAAUUGCUUGCUUCCAAAAGUAAAUUCACACAGGUAUUGUCUGUUCUCAUGAAAUCUACUGUCUGCACAUAGUUGAUGAGAUCCUGUGGUGUCAUCAGUGGAAAGCGAAUAUUCUUCAACAGAGGAUUGAGCAUCA
B14: chr12:16048344:16048345:+_ENSG00000023734_ENST00000419869|hu_hu|hu_hu_hu_mus_True|78_98 (ssRNA)
RNA: GGGAGUUCUACAGUCCGACGAUCAGAUCGUCCAUAAGUUAUAACCAAAAUCUCUCCCUCAGGAAUAUACUCCAUGCUGCUAACAGACAUAUUAAAAUUCAGAGAUUUCACUUCUGUCAUUGUGGCAUGAUCCCAGAGCCGAACCAACAGAGGAUUGAGCAUCA
B15: 201281127_201284068_384_CDS_ENSG00000196141_ENST00000360760|human|control|control (ssRNA)
RNA: GGGAGUUCUACAGUCCGACGAUCCGGCUGCAGGGGCCCUGCCUCAGGCCUCUCCACCUUGUCUUUAGCAUCUUUGUUGCCUUGAUGCUGCUUGGACUUGCUUCUUUUUCUUUUAUUGUUCUUCUUUUUUCCUGUCAUAUUCCACAACAGAGGAUUGAGCAUCA
B16: chr4:144460044:144460045:+_ENSG00000153147_ENST00000283131|hu_mus|hu_hu_hu_mus_False|1_78 (ssRNA)
RNA: GGGAGUUCUACAGUCCGACGAUCACGGUCCAUAGCCUGAAGAUCAACUUGCGGAUUCCAAUCAGAAUCAUAUAAAAUGACUACAUCAGCAGUUGCAAGAUUGAUGCCCAGACCACCAGCACGUGUGCUUAGCAUAAAAACAAACAACAGAGGAUUGAGCAUCA
B17: 32049908_32050383_1188_CDS_ENSMUSG00000039262_ENSMUST00000036691|mouse|control|control (ssRNA)
RNA: GGGAGUUCUACAGUCCGACGAUCUUCUUUCCCAUCUUGGUCGUUCAUCUGGAACUGUCUGAAAGGAACACGGGGUUCCAGGCGGAGCUGAGGAAGGGGAAAAGAGCUUCGUUCCACCGUAGUCUGGUUCUCUGAUGACUGUGGCAACAGAGGAUUGAGCAUCA
B18: chr16:1859243:1859244:-_ENSG00000063854_ENST00000397353|hu_mus|FALSE|FALSE (ssRNA)
RNA: GGGAGUUCUACAGUCCGACGAUCAAUUAACUGAAAAGUAGACUGUCCUGCAUUAGCAGCAGGCCAGUCGGUUAGAAGUCCCUGUCCCAGCGUGGGUGUGCCUCAGUCCCGAGGCACCUUGAACUGGUCCUUCUCCCUGCGGAUCAACAGAGGAUUGAGCAUCA
B19: chr2:122485053:122485054:-_ENSG00000155438_ENST00000285814|hu_mus|FALSE|FALSE (ssRNA)
RNA: GGGAGUUCUACAGUCCGACGAUCUAAGCCUGAGUUUCAUAAGGAUAGUAAAACUGAGGGACCGAUGAAGCCUGAAGACAAAUUCAGGACAGGAAAGGGCACAGUCAGGUUCCCAGUGGCUUUCCUCACUGGAAAACCAAACAUCAACAGAGGAUUGAGCAUCA
B20: chr19:16212804:16212805:+_ENSG00000167460_ENST00000300933|hu_mus|hu_hu_hu_mus_False|18_68 (ssRNA)
RNA: GGGAGUUCUACAGUCCGACGAUCAACAAUUCUGGAGUGAAGGAAAGAUGUAACAUGGAACAGCAUUCCAUCUAUUACAGAAGGCACAUGGGCAACAAUGAUCACCCCAGCAUUCUCCUACGUUGACCUUAAAGACAAUCUGUUCAACAGAGGAUUGAGCAUCA
B21: chr11:54532911:54532912:-_ENSMUSG00000052298_ENSMUST00000064104|mus_mus|motif|central (ssRNA)
RNA: GGGAGUUCUACAGUCCGACGAUCGCAGAGGGGCUGGAGGUGCAAUGAAAAGGCUUAAAAUGGAAAAAUUACAAUACAGUGCGGGCAGUCACAGAAAAGACCAUGCUAAGAUCCGAUCCAUGUCAAUUAAACAUUGAAAAUUCACAACAGAGGAUUGAGCAUCA
B22: chr10:70021928:70021929:-_ENSMUSG00000037747_ENSMUST00000162251|mus_hu|FALSE|FALSE (ssRNA)
RNA: GGGAGUUCUACAGUCCGACGAUCAUGCUUCAGUGGAAAACAUCUGGUGAUAAAAAUGGACAACAGAGGACCAAUGCUCCUAAGGGAGGAAAAGGGGCUGAGUAAGAAUAAGAAAAGUGGGCAUUAACGUCCAACACUGAUAUUCAACAGAGGAUUGAGCAUCA
B23: chr19:15981513:15981514:-_ENSMUSG00000024640_ENSMUST00000025542|mus_hu|motif|central (ssRNA)
RNA: GGGAGUUCUACAGUCCGACGAUCUAAAGCAUCAUCUCCUUUGGCAUUGCCAAUGCGGAAUGGAAUAUUCAUCUUGCUUCGGUUUUGGGGCUCCACUGGACAAACGUAGAAUCCUUGAGAAUUAUCAAUAAUCUCAUAAAUUGUCAACAGAGGAUUGAGCAUCA
B24: 181288587_181288707_5387_3pUTR_ENSMUSG00000000826_ENSMUST00000072334|mouse|control|control (ssRNA)
RNA: GGGAGUUCUACAGUCCGACGAUCUCAUAAUCCAGUGGCUUGGUUUGGCCAUUAAGACCAGAGGACAUGGUUACUUGCUCUGGAGUAAAAAGCUAGAGCUGUUAGGCAAGAAUUCAACCACUAAGGGGCCAGACACUGUGAGGGCAACAGAGGAUUGAGCAUCA
B25: chr17:35122734:35122735:+_ENSMUSG00000007050_ENSMUST00000114011|mus_mus|FALSE|FALSE (ssRNA)
RNA: GGGAGUUCUACAGUCCGACGAUCUCCAUCCCUCAAAUGUAUUACAUGUCGCCACGGAAGGGCUUAGGAUGCUGCUCCCAUCUCCAGGAAAGAUGAGAAAAAGGUACAGACUGGGAGCCAGUCCAGGACCAUUCUGCAGUUCCUCAACAGAGGAUUGAGCAUCA
B26: chr10:70021928:70021929:-_ENSMUSG00000037747_ENSMUST00000162251|mus_mus|motif|central (ssRNA)
RNA: GGGAGUUCUACAGUCCGACGAUCAUGCAUGCUUCAGUGGGGACAUCUGAUGGCAGAUGGACAACAGAGGGUAAUGCUCCGGUGGGAAGACAGGGUGUGUGGGGCGGGGAAGGGGCGAAAGUGGUGUUAGCGUCCGACACUGAUCAACAGAGGAUUGAGCAUCA
B27: chr10:70021928:70021929:-_ENSMUSG00000037747_ENSMUST00000162251|mus_hu|motif|central (ssRNA)
RNA: B22 RNA with U80G, A81G

Changes are numbered by the printed parent chain. In all, about 24,000 sequences were measured (“enrichment r”: median about 0.99, highest 2% from about 3.7 on). Only a selection was taken, and the highest values are over-represented in it overall.

Our source for the binding signal values is article PMC12136788.

This experiment has as its target T1, UNK ZnF1-3 (human, UniProt Q9C0B0 31-174).
T1 sequence: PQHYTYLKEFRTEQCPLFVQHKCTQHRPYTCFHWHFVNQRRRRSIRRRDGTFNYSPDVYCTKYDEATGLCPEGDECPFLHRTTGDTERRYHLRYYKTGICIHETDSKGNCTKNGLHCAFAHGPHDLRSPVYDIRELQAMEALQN
Description: nsRBNS (natural sequence RNA bind-n-seq); RBNS binding buffer (assumed for nsRBNS): 25 mM Tris pH 7.5, 150 mM KCl, 3 mM MgCl2, 0.01% Triton X-100, 500 ug/ml BSA, 20 U/ml SUPERase-In, 4 C; UNK is unkempt and MSI1 is Musashi-1; names of the RNAs are library labels; protein concentration not given here; high values mean tight binding.
B1 had a binding signal of 0.84 enrichment R.

The molecule B2 yielded a binding signal of 0.462 enrichment R. For the molecule B3, the binding signal was 0.848 enrichment R. Under B4 stands 0.781 enrichment R; under B5, 0.616 enrichment R. The result for B6 reads 1.6 enrichment R; that for B7, 9.05 enrichment R; that for B8, 0.922 enrichment R. Molecule B9 returned a binding signal of 6.14 enrichment R. Under B10 stands 3.51 enrichment R; under B11, 0.943 enrichment R. Under B12 stands 5.73 enrichment R. With B13, the binding signal came out at 0.859 enrichment R.

The molecule B14 yielded a binding signal of 1.06 enrichment R.

Consider B15, for which the binding signal amounted to 0.308 enrichment R. B16 gave a binding signal of 1.34 enrichment R. The result for B17 reads 0.807 enrichment R; that for B18, 0.931 enrichment R; that for B19, 0.908 enrichment R. Regarding B20, the binding signal turned out to be 0.856 enrichment R. Under B21 stands 4.45 enrichment R; under B22, 4.68 enrichment R; under B23, 0.859 enrichment R. Under B24 stands 1.11 enrichment R; under B25, 1.03 enrichment R.

Regarding B26, the binding signal was found to be 1.77 enrichment R. The result for B27 reads 4.93 enrichment R.
